A selection: hits, their analogues and other compounds. The true share with any hit is near 1.3%.
Gli-Sufu block – Gli-Sufu pathway antagonists, primary screen, luciferase luminescence, Sufu-KO-LIGHT cells, uHTS | hit rate 0.74% among 340,000 | AID 588413, 2011 | Sufu-KO-LIGHT fibroblasts, Gli luciferase reporter luminescence | inhibition, % at 5 µM;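 active means inhibition above about 55%, limit read from the data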;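 further: 0% = DMSO-treated cells and 100% = wells with medium but no cells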
COUP-TFII inh – NR2F2 transcriptional activity inhibitors, primary screen, cell-based, luciferase reporter, HEK293T, luminescence; HEK293T NGFI-A luciferase reporter; COUP transcription factor 2 (Homo sapiens), P24468; hit rate 0.7% among 370,000; AID 686940, 2013; inhibition, % at 8.6 µM;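 active means inhibition above a per-plate cutoff, mean inhibition of test wells between control levels plus 3 SD, cut at about 38% in these data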;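 further: cells cotransfected with COUP-TFII expression vector driving the NGFI-A reporter; 0% = median of COUP-TF2 test wells and 100% = reporter-only cells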
Target sequence (P24468 whole entry, looked up): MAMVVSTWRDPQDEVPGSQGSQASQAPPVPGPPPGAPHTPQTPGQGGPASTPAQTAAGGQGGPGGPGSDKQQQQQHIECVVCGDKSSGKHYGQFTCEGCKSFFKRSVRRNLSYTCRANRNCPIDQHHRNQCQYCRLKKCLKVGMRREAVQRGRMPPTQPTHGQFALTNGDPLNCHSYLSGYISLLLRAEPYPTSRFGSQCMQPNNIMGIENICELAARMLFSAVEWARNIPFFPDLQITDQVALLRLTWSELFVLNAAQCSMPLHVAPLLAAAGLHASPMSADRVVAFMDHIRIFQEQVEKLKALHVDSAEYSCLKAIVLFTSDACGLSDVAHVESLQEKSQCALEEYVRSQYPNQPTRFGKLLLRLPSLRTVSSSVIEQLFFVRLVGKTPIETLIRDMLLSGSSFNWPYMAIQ
NCOA1 inh – SRC1 coactivator transcriptional activity inhibitors, primary screen, cell-based, luminescence; hit rate 0.12% among 360,000; HEK293 GAL4-SRC1 luciferase reporter; Nuclear receptor coactivator 1 (Homo sapiens), Q15788; AID 588354, 2011; inhibition, % at 3.6 µM;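 active means inhibition above the campaign mean plus 3 SD, with each screening campaign given its own cutoff, cut at about 60% in these data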;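 further: 0% = DMSO treated cells and 100% = gossypol at 36 µM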
NR5A2 inv ag – LRH-1 (NR5A2) inverse agonists, primary screen, cell-based, luminescence, HEK293T, StAR-luciferase reporter | LRH-1 transfected, 24 h | inhibition, % at 3.6 µM | hit rate 0.13% among 360,000;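 active means inhibition above the mean inhibition of all tested compounds plus 3 SD, cut at about 73% in these data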;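 further: 0% = DMSO wells and 100% = reporter-only cells lacking LRH-1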
SRC3 inh – SRC3 coactivator transcriptional activity inhibitors, primary screen, cell-based, luminescence; inhibition, % at 3.6 µM; Nuclear receptor coactivator 3 (Homo sapiens), Q9Y6Q9; hit rate 0.17% among 360,000; HEK293 GAL4-SRC3 luciferase reporter; AID 588352, 2011;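 active means inhibition above a per-campaign cutoff, the mean of all compounds plus 3 SD, cut at about 60% in these data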;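 further: 0% = DMSO-treated cells and 100% = gossypol-treated cells at 36 µM; higher means less SRC3-driven luciferase light from the GAL4 reporter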
NCOA2 inhibitor – inhibition of GAL4-SRC2 driven luciferase reporter, primary screen, SRC2 inhibitor project, cell-based, luminescence; HEK293 GAL4-SRC2 luciferase reporter; inhibition, % at 9 µM; hit rate 0.17% among 370,000; AID 651957, 2012;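 active means inhibition above the mean inhibition of all tested compounds plus 3 SD, set per campaign, cut at about 52% in these data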;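 further: 0% = DMSO treated cells and 100% = cells given Gossypol at 36 µM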
VP16 Luc counter – Gal4-VP16 luciferase reporter inhibitors, counter-screen for COUP-TFII antagonist project, cell-based, luminescence, HEK293. shares compounds with COUP-TFII inh. hit rate 25% among 2,500. inhibition, % at 8.5 µM; in the data active means inhibition above about 13%
NR2F2 inh conf – NR2F2 transcriptional activity inhibitors, confirmation, cell-based, luciferase reporter, HEK293, triplicate; shares compounds with COUP-TFII inh; HEK293 NGFI-A luciferase reporter, luminescence; inhibition, % at 8.5 µM; hit rate 45% among 2,500; AID 687008, 2013;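 active means mean inhibition over three repeats above a set limit taken from the earlier primary screen, cut at about 38% in these data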;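 further: 100% = cells given the luciferase reporter alone without the COUP-TF2 vector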
* hit, by the source's call; / = not tested or not shown.

SMILES | Gli-Sufu block | COUP-TFII inh | NCOA1 inh | NR5A2 inv ag | SRC3 inh | NCOA2 inhibitor | VP16 Luc counter | NR2F2 inh conf
O=C(Nc1c(-c2ccc(F)cc2)nc2ncccn12)c1ccccc1 | / | 10 | / | / | / | 10 | / | /
COc1ccc(Oc2nc(C)nc3c2oc2ccccc23)cc1 | -2 | 42* | 0 | 17 | 5 | 25 | -1 | 12
O=C(NCCc1c[nH]c2ccccc12)OCc1cn(Cc2ccc(F)c(F)c2)nn1 | / | -17 | / | / | / | -3 | / | /
CCC[C@H]1[C@H](N)CC[C@@]23CCCN2C(=O)CCC[C@@H]13 | / | -5 | / | / | / | / | / | /
NC(=O)c1cc([N+](=O)[O-])ccc1NCc1ccc(N)cc1 | 17 | 52* | 41 | -1 | 45 | 73* | 64* | 50*
CCn1c(SCC(=O)N/N=C/c2cccc(Oc3ccccc3)c2)nnc1-c1ccccc1 | / | 11 | / | / | / | 3 | / | /
Cn1c(Cc2cccs2)nnc1SCC(=O)Nc1ccc2c(c1)OCO2 | / | -16 | / | / | / | 19 | / | /
COc1ccc(/C=C/c2cc(-c3ccc(C)cc3)o[n+]2C)cc1 | 87* | 67* | 55 | 94* | 71* | 13 | 37* | 66*
O=C(CSc1nnc(-c2ccccc2)n1-c1ccc(Cl)cc1)Nc1ccc2cn[nH]c2c1 | / | -6 | / | / | / | 14 | / | /
C[C@H](O)[C@@H]1C(=O)N2CCc3c([nH]c4c(-c5ccc6c(c5)OCO6)cccc34)[C@@H]2C[C@@H]1N(C)C(=O)Nc1ccccc1 | / | -8 | / | / | / | -31 | / | /
Cc1cc(Br)c(OCc2ccc(C(=O)N/N=C/c3ccc[nH]3)cc2)c(Br)c1 | 83* | 68* | -10 | 91* | 76* | -41 | 29* | 78*
CCn1cc(CCCC(=O)NCc2cccc(OC)c2)c2ccccc21 | 12 | 38* | -37 | -6 | 5 | -16 | -5 | 7
N#Cc1cc2ccccc2nc1SCC(=O)Nc1ccc(S(=O)(=O)N2CCCC2)cc1 | 11 | 39* | -20 | -2 | 24 | 14 | -8 | 2
C=C(C)CC1(NC(C)c2ccccc2)CCCCC1 (stereo unspecified) | 37 | 41* | -12 | 3 | 9 | -8 | -11 | -3
COC(=O)[C@]12C[C@H](CC(=O)NCCCN3CCCC3=O)C(=O)N(Cc3ccco3)C1=C[C@H](C(C)(C)C)O[C@@H]2C | / | 10 | / | / | / | 14 | / | /
O=C(CN1C(=O)c2ccccc2S1(=O)=O)c1ccc2c(c1)OCCO2 | 94* | 89* | 82* | 62 | 85* | 89* | 83* | 99*
COC(=O)c1cc(-c2ccc(OC)c(OC)c2)c(=O)n2c1CCC2 | / | 0 | / | / | / | -9 | / | /
COc1ccc(NC(=O)CN(C)CC(=O)Nc2cccc(C(C)=O)c2)cc1 | 3 | 5 | 13 | 16 | -8 | 3 | / | /
CCCC1CCC2(CCCN2CCOC(=S)Nc2ccccc2Br)CC1 (stereo unspecified) | / | 26 | / | / | / | / | / | /
CCOC(=O)CN1C(=O)C(C)(C)Oc2ccc(C(=O)Nc3ccccc3OC)cc21 | 7 | -1 | -8 | -4 | 7 | 2 | / | /
O=C(NNC(=O)c1ccccc1O)c1ccc(Cl)c(S(=O)(=O)N2CCc3ccccc32)c1 | 63* | 48* | 28 | 16 | 19 | -9 | 0 | 39*
COc1ccccc1N1CCN(C(=O)C2CCCN(S(=O)(=O)c3ccc4c(c3)CCCN4C(C)=O)C2)CC1 (stereo unspecified) | 41 | 44* | 21 | 10 | 34 | 21 | -12 | 27
C[C@H](O)[C@@H]1CN2CCc3c([nH]c4cccc(-c5ccccc5)c34)[C@@H]2C[C@@H]1N(C)C(=O)c1ccco1 | / | -4 | / | / | / | -17 | / | /
Cc1cccc(OCC(=O)Nc2ccc(N3CCN(C(=O)c4ccco4)CC3)cc2)c1 | 25 | 64* | -24 | 20 | 23 | 2 | 1 | 34
CC(=O)N1c2ccc(S(=O)(=O)N3CCC(C(=O)N4CCN(c5cc(Cl)ccc5C)CC4)CC3)cc2CC1C (stereo unspecified) | 43 | 43* | -31 | 2 | 15 | 17 | 5 | 19
SMILES | Gli-Sufu block | COUP-TFII inh | NCOA1 inh | NR5A2 inv ag | SRC3 inh | NCOA2 inhibitor | VP16 Luc counter | NR2F2 inh conf
CC(CCN1CCC(C(O)(c2ccccc2)c2ccccc2)CC1)Oc1ccc(F)cc1 (stereo unspecified) | / | 10 | / | / | / | 20 | / | /
CN(Cc1ccccc1)C(=O)c1ccc(NC(=O)Cc2ccc(NC(=O)C3CCCN(C(=O)C4CCC4)C3)cc2)cc1 (stereo unspecified) | -1 | 10 | 2 | -1 | 12 | -1 | / | /
COc1ccc(C(=O)NC2CC3CCCC(C2)N3CC(C)C)cc1OC (stereo unspecified) | 3 | 8 | 0 | -1 | -4 | -3 | / | /
Cc1ccc(Nc2nc(-c3ccc(S(=O)(=O)N4CCOCC4)cc3)cs2)cc1 | 6 | 38* | 11 | 21 | 9 | 9 | 0 | 18
COCC(C)n1c(C)cc(C(=O)COC(=O)c2cnc(Cl)c(Cl)c2)c1C (stereo unspecified) | -5 | -31 | -7 | 8 | 12 | 28 | / | /
O=C(NCCc1c[nH]c2ccccc12)OCc1cn(-c2ccccc2Cl)nn1 | / | -2 | / | / | / | 4 | / | /
CC(=O)c1ccc2c(c1)N(C)c1ccccc1S2 | 1 | -3 | 1 | 10 | 17 | -4 | / | /
CCn1c2c(c(=N)c3c1CCC3)CCCC2 | 4 | 15 | -2 | -2 | -15 | -11 | / | /
O=C(NC1CCCCN(Cc2ccc(Cl)cc2)C1=O)c1ccc(COc2ccccc2)cc1 (stereo unspecified) | / | 53* | / | / | / | 29 | -1 | 12
O=C1c2cccc(OCc3ccc(F)cc3)c2CCN1Cc1ccc(F)cc1 | 35 | 58* | 31 | 16 | 32 | 19 | 1 | 44*
CC(O)CC(=O)OC[C@]12CC[C@H]3[C@@](C)(CC[C@H]4C(C)(C)CCC[C@]34C)[C@@H]1CC(C1=CC(=O)OC1O)O2 (stereo partly specified) | / | 87* | 38 | 78* | 58 | 42 | 52* | 72*
CS(=O)(=O)c1ccc(OC[C@@H](O)CN2CCC(C(O)(c3ccccc3)c3ccccc3)CC2)cc1 | / | -21 | / | / | / | 8 | / | /
Oc1ccc(CNc2ccc(C(F)(F)F)cc2F)c2cccnc12 | / | 6 | / | / | / | / | / | /
Cc1ccc(-n2c(Cc3cccs3)nnc2SCc2ccc(Br)cc2)cc1 | / | 2 | / | / | / | 19 | / | /
Cc1ccc(S(=O)(=O)N2CCCC2C(=O)N2CCN(c3ccccc3)CC2)cc1 (stereo unspecified) | / | 10 | / | / | / | 5 | / | /

Bioassay records from PubChem BioAssay.
